Some test systems named below: SK-MEL-2 melanoma; EKVX NSCLC; SN12C renal; UO-31 renal; TK-10 renal; ACHN renal; CAKI-1 renal; A498 renal; CCRF-CEM leukemia; MOLT-4 leukemia.
Test in all cases: NCI-60 one-dose screen, 48 h (100 = growth as untreated, 0 = no growth, -100 = all killed)
What all share (settings): 10 µM unless noted

The record followed here is PubChem BioAssay (NCI).

SMILES strings stand for the structures. Compounds without any hit were thinned out: in the full panel of roughly 83,000, 20% have a hit.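 Compound tested at a single concentration for 48 hours in 96-well plates; a percent growth value below 10 was scored as active.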 Unmarked numbers belong to inactive results. Activity calls are given as the source filed them.

Take `COc1ccc(C2c3ccccc3NC(=O)N2C2CCN(C)CC2)c(OC)c1` (stereo not given): the growth with SK-MEL-2 melanoma was 108%; with EKVX NSCLC, 87%; in the assay on SN12C renal, 95.6%; in the assay on UO-31 renal it was 89.7%; in the assay with TK-10 renal, 98.1%; in the assay with ACHN renal it was 103%. Further, the growth is 102% in the assay on CAKI-1 renal, 102% in the assay with A498 renal, 106% with CCRF-CEM leukemia and 99.5% in the assay on MOLT-4 leukemia.
For the compound `N#CCCCCCn1c2ccccc2c2c3c(c4c5ccccc5n(CCCCCC#N)c4c21)C(=O)N(O)C3=O`, the growth with SK-MEL-2 melanoma was 85%; with EKVX NSCLC, 95%; in the assay with SN12C renal, 79.8%; with UO-31 renal, 58.2%; in the assay with TK-10 renal it was 95.3%; in the assay on ACHN renal, 83.8%. Further, the growth was 0.852% (active) in the assay on CAKI-1 renal, 107% in the assay with A498 renal, 74.5% in the assay with CCRF-CEM leukemia and 73.8% in the assay on MOLT-4 leukemia.
For `CC1(C)C(=O)/C(=C\c2cccnc2)C[C@]2(C)[C@H]3CC[C@@H]4[C@@H](C(=O)/C=C/c5ccncc5)CC[C@@]4(C)[C@]3(C)CC[C@@H]12`, the growth in the assay with SK-MEL-2 melanoma is -3.01% (active); in the assay on EKVX NSCLC it was 50.4%; with SN12C renal, 8.09% (active); in the assay with UO-31 renal, -94.5% (active); in the assay with TK-10 renal, 65.6%; with ACHN renal, -78.8% (active). The growth with CAKI-1 renal was 28.4%; in the assay with A498 renal, 47.3%; in the assay with CCRF-CEM leukemia, 8.73% (active); with MOLT-4 leukemia it was 8.03% (active).
Turning to `O=C1/C(=C\c2ccco2)SC(=S)N1CCc1ccc(O)cc1`, the growth is 104% with SK-MEL-2 melanoma; 91.1% in the assay with EKVX NSCLC; 91.6% in the assay on SN12C renal; 54% in the assay with UO-31 renal; 130% in the assay on TK-10 renal; 96% in the assay on ACHN renal. For the same compound, the growth with CAKI-1 renal was 83.4%; with A498 renal, 97.1%; in the assay on CCRF-CEM leukemia, 44.8%; with MOLT-4 leukemia, 82.2%.
For `CCN(CC)c1ccc(/C=C/c2cc(C)c3ccccc3n2)cc1`, the growth in the assay on SK-MEL-2 melanoma was 72.9%; with EKVX NSCLC, 92.8%; in the assay with SN12C renal, 60%; in the assay with UO-31 renal it was 66.6%; in the assay on TK-10 renal, 70.3%; in the assay with ACHN renal it was 60.8%. Further, the growth with CAKI-1 renal was 51.9%; with A498 renal, 51.7%; in the assay on CCRF-CEM leukemia, 53.4%; with MOLT-4 leukemia, 23.5%.
As for `Cc1ccc2c(c1)c(-c1nc(-c3c[nH]c4ncccc34)cs1)cn2C`, the growth in the assay on SK-MEL-2 melanoma was 99.3%; with EKVX NSCLC, 35.1%; in the assay with SN12C renal it was 90.9%; in the assay with UO-31 renal, 86.2%; in the assay on TK-10 renal, 81.5%; in the assay on ACHN renal it was 98.6%. In addition, the growth was 107% in the assay with CAKI-1 renal, 112% in the assay with A498 renal, 77.7% with CCRF-CEM leukemia and 75.2% in the assay with MOLT-4 leukemia.
In the case of `CCCCCCCCNc1cccc2c1C(=O)c1ccccc1C2=O`, the growth in the assay with SK-MEL-2 melanoma was 108%; with EKVX NSCLC it was 109%; in the assay on SN12C renal, 97.6%; in the assay with UO-31 renal, 92.2%; with TK-10 renal, 98.3%; with ACHN renal it was 111%. Besides, the growth with CAKI-1 renal was 98.3%; in the assay on A498 renal it was 81.1%; in the assay on CCRF-CEM leukemia, 112%; with MOLT-4 leukemia it was 90.5%.
As to `COc1cc2nc(Cl)nc(Nc3cccc(C(=O)/C=C/c4ccccc4)c3)c2cc1OC`, the growth in the assay on SK-MEL-2 melanoma is 86.8%; in the assay with EKVX NSCLC, 81.5%; in the assay with SN12C renal, 59.5%; with UO-31 renal, 50.8%; in the assay on TK-10 renal it was 143%; in the assay on ACHN renal, 13.7%. Further, the growth with CAKI-1 renal was 48.4%; in the assay with A498 renal, 90.6%; in the assay with CCRF-CEM leukemia, 28.9%; with MOLT-4 leukemia, 34.5%.
For `COc1cc2nc(Cl)nc(Nc3cccc(C(=O)/C=C/c4ccc(Br)cc4)c3)c2cc1OC`, the growth is 92.4% with SK-MEL-2 melanoma; 81.3% in the assay with EKVX NSCLC; 80.8% with SN12C renal; 60.8% in the assay with UO-31 renal; 172% in the assay with TK-10 renal; 78.3% with ACHN renal. Besides, the growth was 72.8% with CAKI-1 renal, 85.4% in the assay with A498 renal, 31.3% in the assay on CCRF-CEM leukemia and 37.1% with MOLT-4 leukemia.
Regarding `C=C1C(=O)O[C@H]2[C@H]1CC/C(Cn1cc(-c3ccc(F)cc3)nn1)=C\CC[C@@]1(C)O[C@@H]21`, the growth in the assay on SK-MEL-2 melanoma was 14.9%; in the assay on EKVX NSCLC it was 68.4%; in the assay with SN12C renal, -13.6% (active); in the assay on UO-31 renal it was -80.8% (active); in the assay on TK-10 renal, -92.9% (active); with ACHN renal, -19.7% (active). Moreover, the growth in the assay on CAKI-1 renal is -12.9% (active); in the assay with A498 renal it was 27.4%; in the assay on CCRF-CEM leukemia it was -36.6% (active); in the assay on MOLT-4 leukemia, -25.4% (active).
With `CN(C)CCCC1(c2ccc(F)cc2)OCc2cc(-c3ccc(C(F)(F)F)nc3)ccc21` (stereo not given), the growth with SK-MEL-2 melanoma was 94.2%; in the assay with EKVX NSCLC, 76.1%; in the assay on SN12C renal, 75.1%; in the assay with UO-31 renal, 55.5%; in the assay with TK-10 renal, 82.4%; with ACHN renal, 83.1%. Moreover, the growth was 55.4% with CAKI-1 renal, 89.8% in the assay on A498 renal, 69.1% in the assay with CCRF-CEM leukemia and 53.6% in the assay on MOLT-4 leukemia.
As for `S=c1[nH]nc2ccccn12`, the growth was 95.3% in the assay with SK-MEL-2 melanoma; 102% with EKVX NSCLC; 106% in the assay with SN12C renal; 87.7% in the assay with UO-31 renal; 85.7% in the assay on TK-10 renal; 102% with ACHN renal. In addition, the growth in the assay with CAKI-1 renal was 102%; with A498 renal, 100%; in the assay with CCRF-CEM leukemia it was 101%; in the assay on MOLT-4 leukemia it was 80.7%.
Take `O=C1CCN2C(=O)Nc3ccccc3C2C1` (stereo not given): the growth in the assay with SK-MEL-2 melanoma is 110%; in the assay on EKVX NSCLC, 99.8%; in the assay with SN12C renal, 94.2%; in the assay with UO-31 renal, 94.1%; in the assay with TK-10 renal it was 104%; in the assay on ACHN renal, 106%. Also, the growth in the assay with CAKI-1 renal is 89.6%; in the assay with A498 renal, 120%; in the assay on CCRF-CEM leukemia it was 106%; with MOLT-4 leukemia, 97.8%.
